Test results from the OligoGym collection.

Each sequence was assayed against CEACAM7 (assay: pooled miR-30 sensor sort-seq; sequence = guide strand). Conditions: shRNA.
Further: reference of the scale not given here.

Q: For AATCATGATGCTGACAGCGGTC, which sensor-assay potency score (higher = more potent) is on record?
A: The sensor-assay potency score (higher = more potent) was -0.463.

Q: Which sensor-assay potency score (higher = more potent) does the source give for TAGAGGTCTAACTCTAACAGGG here?
A: The sensor-assay potency score (higher = more potent) was -0.585.

Q: Which sensor-assay potency score (higher = more potent) does the source give for TATAATTCGATAGTTGGCATGC here?
A: Its sensor-assay potency score (higher = more potent) is -0.121.

Q: AAGATTTTCTTTTATAACGTGT was tested. Which sensor-assay potency score (higher = more potent) did it give?
A: The sensor-assay potency score (higher = more potent) was 0.163.

Q: With TAACGTTCTGGATCAGCAGGGT as the sequence, how does the sensor-assay potency score (higher = more potent) read?
A: Its sensor-assay potency score (higher = more potent) is 0.257.

Q: How did the sensor-assay potency score (higher = more potent) turn out when TATCCTATAATTCGATAGTTGG was run?
A: The sensor-assay potency score (higher = more potent) was -0.535.

Q: TATCTTTGTTCTCCACCGGATT was tested. Which sensor-assay potency score (higher = more potent) did it give?
A: The sensor-assay potency score (higher = more potent) was -1.29.

Q: How did the sensor-assay potency score (higher = more potent) turn out when TGACTCATAGCGGACATTCAGG was run?
A: Its sensor-assay potency score (higher = more potent) is -0.817.

Q: For AACTTGCTTGTACTGACTCATA, which sensor-assay potency score (higher = more potent) is on record?
A: Its sensor-assay potency score (higher = more potent) is -1.59.

Q: With TTGTCTCTCGACCGTTGTGTGC as the sequence, how does the sensor-assay potency score (higher = more potent) read?
A: The sensor-assay potency score (higher = more potent) was -1.35.

Q: TAAAACCACAATATCTTTGTTC was tested. Which sensor-assay potency score (higher = more potent) did it give?
A: The sensor-assay potency score (higher = more potent) was 0.0103.

Q: How did the sensor-assay potency score (higher = more potent) turn out when TATATTGTCTCTCGACCGTTGT was run?
A: The sensor-assay potency score (higher = more potent) was -0.124.

Q: For TTATATTTTTTACATATCCTAT, which sensor-assay potency score (higher = more potent) is on record?
A: The sensor-assay potency score (higher = more potent) was -0.681.

These sequences were tested against CELA2A in the same assay as above. Conditions: shRNA.

Q: TTGCAGCTGGAGATCACGCCAT was tested. Which sensor-assay potency score (higher = more potent) did it give?
A: The sensor-assay potency score (higher = more potent) was -0.881.

Q: How did the sensor-assay potency score (higher = more potent) turn out when TTGGTTGGAGTTCCAGTCCTTG was run?
A: Its sensor-assay potency score (higher = more potent) is -0.732.

Q: TTATATTATTTTCCTTCTGTGA was tested. Which sensor-assay potency score (higher = more potent) did it give?
A: Its sensor-assay potency score (higher = more potent) is -1.25.

Q: With TTCTTCACCGCCAACCACCCTA as the sequence, how does the sensor-assay potency score (higher = more potent) read?
A: Its sensor-assay potency score (higher = more potent) is -0.855.

Q: With ATACTGGTTTTCACGCTGCTGC as the sequence, how does the sensor-assay potency score (higher = more potent) read?
A: Its sensor-assay potency score (higher = more potent) is -1.06.

Q: How did the sensor-assay potency score (higher = more potent) turn out when TTGTGGTAGTAGTTGCAGCCGA was run?
A: The sensor-assay potency score (higher = more potent) was -0.632.

Q: For ATGTAATTGGAGACCCGCGTGA, which sensor-assay potency score (higher = more potent) is on record?
A: Its sensor-assay potency score (higher = more potent) is -0.77.

Q: Which sensor-assay potency score (higher = more potent) does the source give for TGTGGTAGTAGTTGCAGCCGAG here?
A: The sensor-assay potency score (higher = more potent) was -0.0375.

Q: For TACCACTTGCCATTGGAGCTGT, which sensor-assay potency score (higher = more potent) is on record?
A: The sensor-assay potency score (higher = more potent) was 0.0148.

Q: TCTTAGAGACACTGACTGCCAG was tested. Which sensor-assay potency score (higher = more potent) did it give?
A: The sensor-assay potency score (higher = more potent) was -0.61.

Q: How did the sensor-assay potency score (higher = more potent) turn out when TAGTAGTTGCAGCCGAGGCGAG was run?
A: The sensor-assay potency score (higher = more potent) was -1.3.

Q: Which sensor-assay potency score (higher = more potent) does the source give for AATCTTAGAGACACTGACTGCC here?
A: The sensor-assay potency score (higher = more potent) was 0.508.

What follows are sequences tested against CENPE in the same assay as above. Conditions: shRNA.

Q: Which sensor-assay potency score (higher = more potent) does the source give for TTTGCTTGTATGTAGTTGCAAG here?
A: Its sensor-assay potency score (higher = more potent) is -0.96.

Q: How did the sensor-assay potency score (higher = more potent) turn out when TTACTTGGTGGTTCTGTCGGTC was run?
A: Its sensor-assay potency score (higher = more potent) is 0.00856.

Q: With TTCTTGAGTATCTATATTCATG as the sequence, how does the sensor-assay potency score (higher = more potent) read?
A: Its sensor-assay potency score (higher = more potent) is -0.957.

Q: For TTTGTCAATAGTTTCCTGCTGC, which sensor-assay potency score (higher = more potent) is on record?
A: Its sensor-assay potency score (higher = more potent) is 0.514.

Q: TTTATTTTTGTAACATAGCTTA was tested. Which sensor-assay potency score (higher = more potent) did it give?
A: Its sensor-assay potency score (higher = more potent) is -0.197.

Q: TTAGTTGCATCTCTTGATCTTT was tested. Which sensor-assay potency score (higher = more potent) did it give?
A: Its sensor-assay potency score (higher = more potent) is 0.409.

Q: Which sensor-assay potency score (higher = more potent) does the source give for TTGAAGAACTTCTTGCAGCCTC here?
A: The sensor-assay potency score (higher = more potent) was 0.172.

Q: For TAGCTCTTGATGTAACATGAGG, which sensor-assay potency score (higher = more potent) is on record?
A: The sensor-assay potency score (higher = more potent) was -1.24.

Q: With TTGACATCTTTTTTTAACGTAA as the sequence, how does the sensor-assay potency score (higher = more potent) read?
A: The sensor-assay potency score (higher = more potent) was -0.388.

Q: How did the sensor-assay potency score (higher = more potent) turn out when TTGAGTATCTATATTCATGTTA was run?
A: The sensor-assay potency score (higher = more potent) was 0.243.

Q: How did the sensor-assay potency score (higher = more potent) turn out when TTTATCAACAGTTTCTTTGTGT was run?
A: Its sensor-assay potency score (higher = more potent) is 1.24.

Q: With TAGCTGTTCATTTTGCTGCTTT as the sequence, how does the sensor-assay potency score (higher = more potent) read?
A: Its sensor-assay potency score (higher = more potent) is -0.023.

Q: With TTGTGTGGTAGGATTAACCTGG as the sequence, how does the sensor-assay potency score (higher = more potent) read?
A: Its sensor-assay potency score (higher = more potent) is 0.117.

Q: For TTGGAGTTCATTTTTCTCCTGT, which sensor-assay potency score (higher = more potent) is on record?
A: Its sensor-assay potency score (higher = more potent) is 0.691.

Q: Which sensor-assay potency score (higher = more potent) does the source give for TATAGTACCATTGTAGCCTTGT here?
A: The sensor-assay potency score (higher = more potent) was 0.768.
